Assay [1] can be described thus: AP1 Signaling Pathway (AID 357; active means well fitted curve in either direction with a large enough effect, not every such curve was filed as active;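 further: ME-180 reporter cells stimulated with EGF at its EC50 level; on the % scale 0 is the no-effect control and ±100 the full control effect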). The essentials:
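Modulation of EGF-driven AP-1 transcription was assessed with a beta-lactamase reporter in ME-180 cells. Compound and EC50 EGF were co-incubated 5 hours at 37 °C before 2.5-hour CCF4 loading at room temperature and dual-emission reading.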

Assay [2] deals with Cytochrome P450 1A2 (Homo sapiens) (UniProt P05177). The assay can be described thus: p450-cyp1a2 (AID 410; calls by dose curve;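 further: -100% = full effect of reference inhibitor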). The essentials: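 Luminescent demethylation readout: Luciferin-ME (100uM, equal to Km) turned over by 20nM CYP1A2 for 60 min at room temperature after NADPH regeneration addition, following 10 min compound preincubation. Normalization used 57 uM furafylline as full inhibition.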
Chain of Cytochrome P450 1A2 (Homo sapiens) (P05177 whole entry, looked up): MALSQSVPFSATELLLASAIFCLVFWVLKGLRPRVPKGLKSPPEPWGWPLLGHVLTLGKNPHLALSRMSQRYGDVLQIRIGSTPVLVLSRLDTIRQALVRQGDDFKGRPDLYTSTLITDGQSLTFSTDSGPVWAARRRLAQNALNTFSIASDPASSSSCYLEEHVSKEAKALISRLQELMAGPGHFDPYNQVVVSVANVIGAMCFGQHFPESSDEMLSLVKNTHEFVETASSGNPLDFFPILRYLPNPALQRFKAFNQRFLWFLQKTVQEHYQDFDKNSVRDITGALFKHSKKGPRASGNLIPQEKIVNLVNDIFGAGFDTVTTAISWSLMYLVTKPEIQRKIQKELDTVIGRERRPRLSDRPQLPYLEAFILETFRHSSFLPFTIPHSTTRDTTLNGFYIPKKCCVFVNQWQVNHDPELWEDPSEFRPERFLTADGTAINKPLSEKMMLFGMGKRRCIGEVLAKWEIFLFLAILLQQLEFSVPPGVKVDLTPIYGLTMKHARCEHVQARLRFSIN

Assay [3] concerns the target Glucocorticoid receptor (Homo sapiens) (UniProt P04150). The assay can be described thus: GR-GFP Redistribution (AID 450;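 active means compounds whose dose series gives a full or clear partial fitted curve of increased nuclear translocation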; further: potency means the concentration at half of the fitted maximal effect). To be noted: U2OS GR-GFP nuclear translocation, laser cytometry, 2 h.
Assay [4] has as its target Mitogen-activated protein kinase 10 (Mus musculus) (UniProt Q61831). Nature of the assay: JNK3 AlphaScreen Assay (AID 530; active means well fitted curve in either direction with a large enough effect, not every such curve was filed as active;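 further: kinase came from lysate of stimulated human HepG2 cells; signal reports phosphorylation of biotinylated GST-cJun 1-79 at Ser73 with 10 µM ATP; on the % scale 0 is the no-effect control and ±100 the full control effect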). In outline:
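Activity was read by AlphaScreen after JNK3-containing HepG2 lysate (cytokine pre-activated) phosphorylated biotinylated GST-cJun with 10 uM ATP at room temperature. Phospho-Ser73 cJun antibody with Protein-A acceptor beads provided detection.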
In general terms: Alpha assays give light when donor and acceptor beads are brought close together.

The target of assay [5] is 3',5'-cyclic-AMP phosphodiesterase 4B (Homo sapiens) (UniProt Q07343). Nature of the assay: qHTS Assay for Inhibitors of PDE-IV (AID 607; active means well fitted activation curve with a large enough effect in the main read-out, with a control signal flat, not every such curve was filed as active; further: % of control where 0% means no effect). In outline: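 Live HEK293 cells with a modified cyclic nucleotide-gated (CNG) channel report intracellular cAMP via membrane-potential dye fluorescence (ex 535/em 590 nm). Endogenous PDE-IV was targeted. Compounds were tested at up to 22.9 uM final; RO 20-1724 100 uM served as control.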
Chain of 3',5'-cyclic-AMP phosphodiesterase 4B (Homo sapiens) (Q07343 whole entry, looked up): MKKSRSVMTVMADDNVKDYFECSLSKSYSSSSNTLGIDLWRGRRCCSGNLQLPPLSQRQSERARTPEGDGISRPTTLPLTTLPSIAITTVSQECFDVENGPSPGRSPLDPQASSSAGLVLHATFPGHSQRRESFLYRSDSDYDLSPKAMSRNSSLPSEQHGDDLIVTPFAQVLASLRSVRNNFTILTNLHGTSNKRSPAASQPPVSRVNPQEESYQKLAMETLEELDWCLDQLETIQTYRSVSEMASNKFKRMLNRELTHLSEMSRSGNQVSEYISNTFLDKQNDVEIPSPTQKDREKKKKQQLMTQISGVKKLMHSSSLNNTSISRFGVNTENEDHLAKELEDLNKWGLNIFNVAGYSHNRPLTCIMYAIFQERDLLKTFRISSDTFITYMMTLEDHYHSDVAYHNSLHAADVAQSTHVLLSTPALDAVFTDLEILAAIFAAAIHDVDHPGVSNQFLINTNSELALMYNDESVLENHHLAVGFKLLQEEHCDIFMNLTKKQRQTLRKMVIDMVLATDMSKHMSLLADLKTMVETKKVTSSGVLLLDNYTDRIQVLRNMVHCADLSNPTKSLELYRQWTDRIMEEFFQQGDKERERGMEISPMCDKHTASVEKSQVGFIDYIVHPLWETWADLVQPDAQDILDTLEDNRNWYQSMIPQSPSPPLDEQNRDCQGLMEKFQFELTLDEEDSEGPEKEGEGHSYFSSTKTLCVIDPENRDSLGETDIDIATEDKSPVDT
Background: In qHTS, concentration-response curves come from the screen itself.

The nature of assay [6]: qHTS Assay for Lipid Storage Modulators (AID 1519; calls by dose curve). To be noted: Drosophila S3 cells, BODIPY lipid droplet/cell ratio, laser cytometry, cells loaded with oleic acid; for activity change, negative = inhibition: at 25.7 µM (top of the series). In outline:
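Cells seeded at 5,000 per well were treated with compounds over a concentration series and loaded with oleic acid (400 uM, as added). Lipid droplet fluorescence (488 nm excitation, 500-530 nm channel) was read by laser-scanning cytometry and normalized to 20 uM Triacsin C.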

Assay [7] concerns the target Ubiquitin carboxyl-terminal hydrolase 1 (Homo sapiens) (UniProt O94782). Nature of the assay: Inhibitors of USP1/UAF1: Pilot qHTS (AID 504865).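 Further: rhodamine fluorescence freed from ubiquitin-rhodamine substrate followed over time; top concentration of the series differs between compounds; on the % scale 0 is the no-effect control and ±100 the full control effect; nearly all actives have a fitted effect of over 35% in size.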 The essentials:
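USP1/UAF1 complex at 1 nM preincubated 15 min at room temperature with compound, then Ub-Rho substrate added at 150 nM final. Fluorescence (480/540 nm) read kinetically in 50 mM HEPES pH 7.8, 0.5 mM EDTA, 1 mM TCEP, 0.1 mg/ml BSA, 0.01% Tween-20.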

Assay [8] has as its target Luciferin 4-monooxygenase (Photinus pyralis) (UniProt P08659). Nature of the assay: Biochemical firefly luciferase enzyme assay for NPC (AID 624030).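 Further: purified P. pyralis luciferase at 10 nM with luciferin and ATP substrate; 0% = DMSO and -100% = full luciferase inhibition by PTC124 control; nearly all actives have a fitted effect of over 70% in size.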 In outline: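 Purified P. pyralis luciferase at 10 nM in 50 mM Tris Acetate (final), luminescence read within 5 minutes of enzyme addition to compounds. Activity normalised to PTC124 versus DMSO; concentration-response curves classed by r2, magnitude and activity.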

Assay [9] in a line: NFAT Signaling Pathway (AID 444; active means well fitted curve in either direction with a large enough effect, not every such curve was filed as active;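 further: carbachol stimulus at about its EC50 of 1 µM final; on the % scale 0 is the no-effect control and ±100 the full control effect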). To be noted: Jurkat NFAT-bla M1, carbachol, beta-lactamase ratio, 5 h; at 17.2 µM (top of the series) unless noted. The essentials: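 Jurkat cells with NFAT-driven β-lactamase reporter and co-expressed M1 receptor, stimulated with carbachol (final 1 uM, ~EC50), compound titration, 5 h at 37 °C. CCF4 loaded 1 h at RT; 460/530 nm ratio gave %activity and AC50.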

Assay [10] is described as follows: Stat Signaling Pathway (AID 446; active means well fitted curve in either direction with a large enough effect, not every such curve was filed as active;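 further: ME-180 cervical cancer cells given 40 pM IL-6 alongside compound; SIE-controlled beta-lactamase reporter measured as 460/530 nm FRET emission ratio; on the % scale 0 is the no-effect control and ±100 the full control effect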). In outline: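 Overnight-plated ME-180 cells bearing a STAT Inducible Element beta-lactamase reporter; 5 h co-exposure to compound and 40 pM IL-6; values normalized to 300 pM IL-6 and 125 nM JAK inhibitor controls.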
Assay [11] deals with Glucocorticoid receptor (Homo sapiens) (UniProt P04150). Nature of the assay: GR-EFC Redistribution (AID 451; calls by dose curve; further: potency means the concentration at half of the fitted maximal effect). To be noted: CHO-K1 GR-EFC translocation, beta-gal luminescence, 2 h. In outline: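 CHO-K1 cells expressing nuclear EA and GR-ED fragments of b-gal; compounds titrated up to 46 uM final, 2 h at 37 C. GR nuclear translocation read as complemented b-gal luminescence after 1 h RT detection.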
Chain of Glucocorticoid receptor (Homo sapiens) (P04150 whole entry, looked up, the tested form may be a part): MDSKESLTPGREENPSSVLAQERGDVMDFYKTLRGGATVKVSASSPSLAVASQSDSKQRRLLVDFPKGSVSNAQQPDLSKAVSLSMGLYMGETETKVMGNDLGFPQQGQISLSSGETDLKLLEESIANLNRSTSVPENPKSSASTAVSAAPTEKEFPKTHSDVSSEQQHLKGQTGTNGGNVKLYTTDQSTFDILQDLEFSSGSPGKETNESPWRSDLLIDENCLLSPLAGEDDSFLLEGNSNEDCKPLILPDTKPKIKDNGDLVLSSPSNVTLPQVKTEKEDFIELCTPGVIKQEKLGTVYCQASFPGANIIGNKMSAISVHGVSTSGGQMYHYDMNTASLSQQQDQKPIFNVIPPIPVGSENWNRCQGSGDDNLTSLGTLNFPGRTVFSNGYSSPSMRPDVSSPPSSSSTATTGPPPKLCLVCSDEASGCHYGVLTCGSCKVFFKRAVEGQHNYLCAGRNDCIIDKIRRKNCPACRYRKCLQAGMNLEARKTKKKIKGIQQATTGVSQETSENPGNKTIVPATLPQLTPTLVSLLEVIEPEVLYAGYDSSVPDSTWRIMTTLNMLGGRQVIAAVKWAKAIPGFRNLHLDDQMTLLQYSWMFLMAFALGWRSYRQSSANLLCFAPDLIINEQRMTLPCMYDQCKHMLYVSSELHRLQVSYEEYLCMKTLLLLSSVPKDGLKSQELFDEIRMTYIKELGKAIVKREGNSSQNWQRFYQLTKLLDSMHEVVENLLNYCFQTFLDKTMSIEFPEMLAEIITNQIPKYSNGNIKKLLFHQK

Assay [12] addresses ATP-dependent 6-phosphofructokinase (Trypanosoma brucei brucei) (UniProt O15648). Nature of the assay: qHTS Assay to Find Inhibitors of T. brucei phosphofructokinase: hit validation (AID 492961). The essentials: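 Compounds titrated; %activity normalized to 0x and 1x enzyme controls, curve-fitted. Readout: ADP-Glo luminescence after 45 min room-temperature reaction of 1.25 nM PFK, 0.1 mM ATP, 0.5 mM F6P, pH 8.0.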

A short description of assay [13]: qHTS profiling for inhibitors of Plasmodium falciparum proliferation (AID 504749).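 Further: 0% = DMSO vehicle and full inhibition = artemisinin control; nearly all actives have a fitted effect of over 60% in size.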 To be noted: P. falciparum in erythrocytes, SYBR Green DNA, 72 h. In outline: (§1)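 Each compound contacts P. falciparum-infected red blood cells for 72 h at 37 C; lysis buffer (Tris, EDTA, saponin, Triton X, SYBR Green I) is added and fluorescence measured next morning; values normalized to controls.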

The next assay relates to C2A. The assay is described as above. To be noted: P. falciparum in erythrocytes, SYBR Green DNA, 72 h; series mostly up to 12.8 µM. In outline: as §1
The test system of a further assay is CP191. The assay is described as above. To be noted: P. falciparum in erythrocytes, SYBR Green DNA, 72 h; series mostly up to 12.8 µM. In outline: as §1
The next assay deals with CP238. The assay is described as above. To be noted: P. falciparum in erythrocytes, SYBR Green DNA, 72 h; series mostly up to 12.8 µM. The essentials: as §1
In the next assay the test system is FAB9. Described as above. To be noted: P. falciparum in erythrocytes, SYBR Green DNA, 72 h; series mostly up to 12.8 µM. The essentials: as §1
A further assay deals with JCK. The description is as above. To be noted: P. falciparum in erythrocytes, SYBR Green DNA, 72 h; series mostly up to 12.8 µM. In outline:
as §1

The test system of a further assay is SC27B. The description is as above. To be noted: P. falciparum in erythrocytes, SYBR Green DNA, 72 h; series mostly up to 12.8 µM. In outline:
as §1

The next assay relates to CP256. Described as above. To be noted: P. falciparum in erythrocytes, SYBR Green DNA, 72 h; series mostly up to 12.8 µM. The essentials:
as §1

Where [14] appears, read: measured here: cell count channel max response.
Where [15] appears, read: measured here: lipid channel max response.
The mark [16] stands for this setting: at 12.8 µM (top of the series), parasite line A.

SMILES strings stand for the structures. Inconclusive results are not listed. Activity calls are given as the source filed them. Unless noted, the call rests on the fitted dose curve; in most records, active means well fitted curve in the direction sought with a large enough effect; inconclusive means small, poorly fitted or top-dose-only effect, or another doubt; inactive means no such curve, though single readings can be large; an effect the other way counts as inactive or inconclusive.

The results in this text go back to PubChem BioAssay (NCATS).

Chain of Ubiquitin carboxyl-terminal hydrolase 1 (Homo sapiens) (O94782 whole entry, looked up): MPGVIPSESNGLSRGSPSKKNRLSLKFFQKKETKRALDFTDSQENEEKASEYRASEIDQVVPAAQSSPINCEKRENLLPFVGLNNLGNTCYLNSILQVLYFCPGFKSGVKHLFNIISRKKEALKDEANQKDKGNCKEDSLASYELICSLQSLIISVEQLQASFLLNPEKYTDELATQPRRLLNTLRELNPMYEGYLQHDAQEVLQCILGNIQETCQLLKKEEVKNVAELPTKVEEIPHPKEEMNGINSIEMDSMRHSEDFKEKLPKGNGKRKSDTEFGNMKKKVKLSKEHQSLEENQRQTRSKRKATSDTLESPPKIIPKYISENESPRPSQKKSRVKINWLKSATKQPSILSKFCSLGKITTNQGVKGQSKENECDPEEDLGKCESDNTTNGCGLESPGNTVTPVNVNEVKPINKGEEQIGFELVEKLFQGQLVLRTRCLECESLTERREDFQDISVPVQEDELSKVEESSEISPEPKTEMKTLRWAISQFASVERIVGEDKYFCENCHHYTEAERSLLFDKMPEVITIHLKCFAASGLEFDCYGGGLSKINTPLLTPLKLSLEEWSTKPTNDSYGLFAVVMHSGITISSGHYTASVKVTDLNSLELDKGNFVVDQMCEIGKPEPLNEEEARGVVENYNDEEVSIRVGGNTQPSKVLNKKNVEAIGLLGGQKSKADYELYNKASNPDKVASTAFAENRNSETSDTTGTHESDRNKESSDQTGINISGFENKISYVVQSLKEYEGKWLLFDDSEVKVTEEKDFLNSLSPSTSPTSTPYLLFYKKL
Chain of ATP-dependent 6-phosphofructokinase (Trypanosoma brucei brucei) (O15648 whole entry, looked up): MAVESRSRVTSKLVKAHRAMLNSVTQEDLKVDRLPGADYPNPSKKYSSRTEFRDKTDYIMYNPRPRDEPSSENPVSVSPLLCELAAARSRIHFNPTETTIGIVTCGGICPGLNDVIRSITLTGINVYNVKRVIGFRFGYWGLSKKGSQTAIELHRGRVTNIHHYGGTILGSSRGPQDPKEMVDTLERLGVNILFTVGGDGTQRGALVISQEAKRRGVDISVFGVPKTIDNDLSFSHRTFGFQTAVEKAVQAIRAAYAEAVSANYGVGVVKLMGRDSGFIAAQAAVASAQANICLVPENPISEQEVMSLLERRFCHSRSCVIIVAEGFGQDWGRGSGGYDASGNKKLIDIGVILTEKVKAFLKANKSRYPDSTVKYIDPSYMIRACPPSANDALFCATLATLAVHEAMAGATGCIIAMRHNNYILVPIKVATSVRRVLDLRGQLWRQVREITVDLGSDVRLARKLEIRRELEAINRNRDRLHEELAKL
Chain of Luciferin 4-monooxygenase (Photinus pyralis) (P08659 whole entry, looked up): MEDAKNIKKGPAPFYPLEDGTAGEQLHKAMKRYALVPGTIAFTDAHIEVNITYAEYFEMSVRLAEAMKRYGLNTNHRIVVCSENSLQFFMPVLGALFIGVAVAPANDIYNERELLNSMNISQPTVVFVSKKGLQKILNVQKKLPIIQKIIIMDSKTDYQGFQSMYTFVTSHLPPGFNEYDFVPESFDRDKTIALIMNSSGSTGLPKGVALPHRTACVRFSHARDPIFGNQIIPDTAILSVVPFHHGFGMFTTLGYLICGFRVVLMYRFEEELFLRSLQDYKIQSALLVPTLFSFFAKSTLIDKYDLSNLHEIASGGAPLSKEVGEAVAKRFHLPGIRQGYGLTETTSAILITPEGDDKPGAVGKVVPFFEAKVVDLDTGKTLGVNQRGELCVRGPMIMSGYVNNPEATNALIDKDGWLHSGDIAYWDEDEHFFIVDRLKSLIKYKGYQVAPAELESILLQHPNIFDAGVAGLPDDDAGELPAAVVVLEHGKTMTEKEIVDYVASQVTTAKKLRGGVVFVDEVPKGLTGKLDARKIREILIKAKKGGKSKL

As to `O=C(O)[C@@H](O)[C@@H](O)[C@@H](O[C@H]1O[C@@H](CO)[C@@H](O)[C@@H](O)[C@@H]1O)[C@@H](O)CO`, the result in assay [1] and in [5] was inactive. For the same molecule, the Potency result in assay [2], in assay [4], in [7] and in assay [8] was “inactive” in each case. In addition, the Potency in [3] is > 20.6 µM (inactive). Further, in assay [6], the activity change, negative = inhibition was -0.529% (inactive). The max response in assay [6] (setting [14]) amounted to 12.1%; in assay [6] (setting [15]), 10.3%.
For `CO[C@H]1[C@H](O[C@H]2O[C@@H](C)[C@@H](O[C@@H]3C[C@](C)(O)[C@H](O)[C@H](C)O3)[C@@H](N(C)C)[C@@H]2O)[C@@H](CC=O)C[C@@H](C)[C@@H](O[C@H]2CC[C@H](N(C)C)[C@H](C)O2)/C=C\C=C/C[C@@H](C)OC(=O)C[C@H]1O`, the outcome in assay [1], in [10], in assay [5] and in assay [12] was inactive. Further, the activity change, negative = inhibition in assay [9] was 7.86% (inactive); in [6], -1.68% (inactive). Also, the Potency in [3] and in assay [11] was > 20.6 µM (inactive) in each case. In addition, the Potency entry (in [4]; in assay [7]; in assay [8]; in the assay on C2A; with CP191; in the assay on CP238) was “inactive” each time. Besides, the Potency entry in the assay on FAB9, with JCK and in the assay with SC27B was “inactive” in each case. Besides, the max response in [6] (setting [14]) was -9.34%; in assay [6] (setting [15]) it was -16.8%. In assay [13] (setting [16]), the activity, negative = inhibition is -18% (inactive).
As to `O=C1O[C@@H]([C@@H](O)CO)[C@@H](O)[C@H]1O`, the molecule was called inactive in [1], in assay [10], in assay [5] and in [12]. Besides, the activity change, negative = inhibition in assay [9] was -7.5% (inactive); in [6] it was -0.208% (inactive). In addition, the Potency in [3] and in [11] was > 20.6 µM (inactive) throughout. The values for the max response in assay [6] (setting [14]) and in [6] (setting [15]) were 8.38% and 7.66%, respectively. In addition, the Potency result (in assay [7]; in assay [8]; with C2A; with CP191; in the assay on CP238; in the assay with CP256) was “inactive” each time. For the same molecule, the Potency result with FAB9, in the assay with JCK and in the assay on SC27B was “inactive” in each case. The activity, negative = inhibition in assay [13] (at 28.7 µM (top of the series), parasite line A) was -5.65% (inactive); in assay [13] (at 28.7 µM (top of the series), parasite line B), 14.7% (inactive).
For the molecule `C[C@H]1CS(=O)(=O)CCN1/N=C\c1ccc([N+](=O)[O-])o1`, the call in [1], in [10], in [5] and in assay [12] was inactive. The activity change, negative = inhibition in [9] was 1.33% (inactive); in assay [6] it was -3.89% (inactive). In addition, the Potency in assay [3] and in assay [11] was > 20.6 µM (inactive) in each case. The Potency result (in assay [4]; in assay [7]; in assay [8]; in the assay on C2A; with CP191; in the assay on CP238) was “inactive” each time. Also, the Potency result with CP256, with FAB9, in the assay on JCK and with SC27B was “inactive” throughout. Also, the values for the max response in assay [6] (setting [14]) and in assay [6] (setting [15]) were -15.4% and -17.6%, respectively. Besides, the activity, negative = inhibition in assay [13] (setting [16]) was -17.9% (inactive); in assay [13] (at 12.8 µM (top of the series), parasite line B) it was -12.5% (inactive).
With `CCCC(=O)Nc1ccc(OC[C@@H](O)CNC(C)C)c(C(C)=O)c1`, the molecule was called inactive in [1], in [10], in assay [5] and in [12]. Besides, the activity change, negative = inhibition was -10.7% (inactive) in assay [9] and -2.69% (inactive) in assay [6]. In addition, the Potency in [3] and in assay [11] was > 20.6 µM (inactive) each time. Besides, the Potency entry in [4], in assay [7] and in assay [8] was “inactive” in each case. Also, the max response is -0.4% in assay [6] (setting [14]) and -3.96% in assay [6] (setting [15]).
